The source of these data is PubChem BioAssay (NCATS).

The structures appear in SMILES notation. A number with no mark means an inactive call. Results filed as inconclusive are left out. Calls of active or inactive are those of the source. Unless noted, calls come from the whole dose curve; as a rule, active = well fitted curve in the direction sought with a large enough effect; inconclusive = small, poorly fitted or top-dose-only effect, or another doubt; inactive = no such curve, though single readings can be large; an effect the other way counts as inactive or inconclusive.

A short description of test [1]: qHTS to identify inhibitors of the type 1 interferon - major histocompatibility complex class I in skeletal muscle: primary screen against the NCATS LOPAC collection (AID 1347405).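 Note: lytic HiBiT luminescence reporting HLA-B protein level; % is set by controls: 0 for no effect and ±100 for the full control effect.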 In outline:
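Luminescence from HiBiT fused to endogenous HLA-B in CRISPR-engineered human myoblasts served as the read-out. Cells received 4.0 ng/ml IFN-beta plus compound (seven concentrations, 1:4.3 steps, highest 46 uM final) for 24 hrs before lytic detection.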
On the technique in general: qHTS replaces the single test concentration by a dilution series.

Test [2] can be described thus: qHTS for inhibitors of adenylyl cyclases using a fission yeast platform: a pilot screen against the NCATS LOPAC library (AID 1347410).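 Note: plate controls were DMSO vehicle for no effect and DPI positive control for full effect.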 In a few lines: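 Growth medium went into the plates first, then compounds were pinned (final up to 57 µM), then CHP2027 yeast were added. Plates were incubated overnight (18 h) at 30C in the dark, and GFP was measured by laser scanning cytometry.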

Test [3] has as its target Protein phosphatase 1D (Homo sapiens) (UniProt O15297). As to the kind of experiment: RapidFire Mass Spectrometry qHTS Assay for Modulators of WT P53-Induced Phosphatase 1 (WIP1) (AID 1347424).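 Note: amount of dephosphorylated VEPPL-S-QETFS peptide product formed by WIP1; series mostly up to about 63 µM; plate controls were DMSO wells for no effect and GSK830371 inhibitor control at 10 µM for full effect.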 In outline:
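WIP1 (10 nM final) was preincubated 1 h at room temperature with compounds in Tris-HCl pH 7.5, 30 mM MgCl2, TCEP, EGTA, BSA; 2 uM VEPPL-pS-QETFS phosphopeptide was added for 5 min, quenched with formic acid, and dephosphorylated product quantified by RapidFire MS.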

For test [4] the target is unchanged. As to the kind of experiment: Rhodamine-PBP qHTS Assay for Modulators of WT P53-Induced Phosphatase 1 (WIP1) (AID 1347425). Note: % of control where 0% means no effect. In a few lines: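 The read-out is the change in Rhodamine-PBP fluorescence (f1 - f0, ex 525/em 598 nm) as Pi is released, read each minute for 11 min. Final reaction: 5 nM WIP1, 10 uM phosphopeptide VEPPL-pS-QETFS, 10 uM Rh-PBP, 50 mM Tris-HCl pH 7.5, 30 mM MgCl2. Compound was preincubated with enzyme for 1 hour at room temperature.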

Test [5] in a line: Validation qHTS assay for inhibitors of Activation Induced Cytidine Deaminase (AID): UDG Counterscreen signal (AID 1347427). Note: 0% is about no effect. In outline:
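Counterscreen read of UDG activity (2 U/mL, 4/3x) in the FRET deamination format with AID (1 uM, 4/3x), DJC20/DJC23 substrates (250 nM, 4x), 4 h at room temperature. NaOH stop, fluorescence at 560 ex/665 em.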

In test [6] the target is Single-stranded DNA cytosine deaminase (Homo sapiens) (UniProt Q9GZX7). Kind of test: Validation qHTS assay for inhibitors of Activation Induced Cytidine Deaminase (AID): AID signal (AID 1347429). Note: % is set by controls: 0 for no effect and ±100 for the full control effect. In outline:
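Fluorescence at 540 nm excitation and 590 nm emission reports ssDNA cytosine deamination by AID, with UDG in the same well. Compound-treated reactions ran 4 hr at room temperature with DJC20/DJC23 substrate, followed by 30 min NaOH treatment.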

Test [7] can be described thus: Primary qHTS for inhibitors of La Crosse Virus (LACV) - induced cell death in SH-SY5Y cells (AID 1508616).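 Note: top concentration of the series differs between compounds; 0% = infected DMSO wells and 100% = uninfected DMSO wells; higher means more rescue of cells from virus-induced death.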 In a few lines:
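Protection against LACV-induced cell death is scored in SH-SY5Y cells exposed to compounds and virus (0.01 MOI) for 6 days. Data normalized to virus-infected DMSO wells and virus-free DMSO wells.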

Test [8] has as its target Calcium and integrin-binding protein 1 (Homo sapiens) (UniProt Q99828). As to the kind of experiment: Validation qHTS for Identification of Calcium Integrin Binding protein 1 (CIB1) Competitor (AID 1508618). Note: % is set by controls: 0 for no effect and ±100 for the full control effect. In outline: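 CIB1-GST (1 uM final) incubated 15 min at room temperature with compounds (up to 114 uM), then FITC-labelled alphaIIb peptide (100 nM) added. FP read (Ex 480/Em 540) after 15 min, pH 7.4 buffer containing 5 mM CaCl2.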

For test [9] the target is unchanged. As to the kind of experiment: Primary qHTS for Identification of Calcium Integrin Binding Protein 1 (CIB1) Competitor (AID 1508620).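 Note: GST tagged CIB1 binding a fluorescein labelled alphaIIb integrin peptide tracer; top concentration of the series differs between compounds; % is set by controls: 0 for no effect and ±100 for the full control effect.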 In a few lines:
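Fluorescence polarization competition: CIB1-GST (1 uM final) preincubated with compound 15 min at room temperature, then FITC-labeled alphaIIb peptide (100 nM final) added for another 15 min. Polarization read at Ex 480/Em 540.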

Test [10] can be described thus: Primary qHTS for small molecule stabilizers of the endoplasmic reticulum resident proteome: Secreted ER Calcium Modulated Protein (SERCaMP) assay (AID 1508630). Note: % is set by controls: 0 for no effect and ±100 for the full control effect. In outline:
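GLuc-SERCaMP-expressing SH-SY5Y cells, pretreated 16 h with compound, are challenged with thapsigargin to empty ER calcium stores; after 4 h, coelenterazine is added directly to the medium and luminescence is imaged.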

Test [11] in a line: A High-Content qHTS Against Drug Library for the Identification of Small Molecules that Inhibit DYT1 Early Onset Primary Dystonia-Associated Cell Pathology (AID 1645839; calls by dose curve; note: series mostly up to about 46 µM). In a few lines:
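Readout: %pathology, the punctate EGFP-TorsinA distribution from imaging, as the primary channel and cell count as the toxicity counterscreen. HEK293 Flp-In cells expressing delE TorsinA were induced with tetracycline and treated with compound for 48 h.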

For test [12], the target named is Cytochrome P450 2D6 (Homo sapiens) (UniProt P10635). As to the kind of experiment: Cytochrome P450 family 2 subfamily D member 6 (CYP2D6) small molecule antagonists: luciferase biochemical (cell-free) qHTS assay (AID 1645840; active = well fitted curve in the direction sought with a large enough effect in the repeat runs; an effect the other way counts as inactive or inconclusive; note: nearly all actives have a fitted effect of over 55% in size; note: potency is the fitted concentration of half-maximal effect). In a few lines: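 P450-Glo luminescent screen: recombinant CYP2D6 enzyme–proluciferin substrate mix preincubated with compound 10 min at room temperature, then NADPH regeneration added for 1 h at room temperature. Detection reagent added for 20 min; luciferin light read as relative luminescence units.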
Chain of Cytochrome P450 2D6 (Homo sapiens) (P10635 whole entry, looked up): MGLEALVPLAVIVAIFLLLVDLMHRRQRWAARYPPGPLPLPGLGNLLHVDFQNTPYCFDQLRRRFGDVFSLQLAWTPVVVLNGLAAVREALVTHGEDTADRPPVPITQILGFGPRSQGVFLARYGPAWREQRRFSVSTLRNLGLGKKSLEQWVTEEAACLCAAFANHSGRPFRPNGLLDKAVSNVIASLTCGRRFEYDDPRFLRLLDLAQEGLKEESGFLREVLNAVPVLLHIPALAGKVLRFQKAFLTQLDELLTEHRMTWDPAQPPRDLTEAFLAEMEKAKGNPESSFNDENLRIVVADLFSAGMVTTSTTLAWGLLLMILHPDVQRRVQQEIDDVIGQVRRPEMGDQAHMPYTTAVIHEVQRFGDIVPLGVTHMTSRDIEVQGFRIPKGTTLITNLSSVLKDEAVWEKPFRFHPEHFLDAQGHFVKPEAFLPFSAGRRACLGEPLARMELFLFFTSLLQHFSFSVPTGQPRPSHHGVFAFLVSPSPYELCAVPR

Test [13] addresses Cytochrome P450 2C9 (Homo sapiens) (UniProt P11712). As to the kind of experiment: Cytochrome P450 family 2 subfamily C member 9 (CYP2C9) small molecule antagonists: luciferase biochemical (cell-free) qHTS assay (AID 1645842; active = well fitted curve in the direction sought with a large enough effect in the repeat runs; an effect the other way counts as inactive or inconclusive; note: nearly all actives have a fitted effect of over 55% in size; note: potency is the fitted concentration of half-maximal effect). In a few lines:
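Luminescence, after 20 min with luciferin detection reagent, reflected CYP2C9 turnover during a 1 h NADPH-driven reaction at 37C. Enzyme-substrate mix contained 0.4% bovine serum albumin and was preincubated with compound 10 min at room temperature.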

For a further test, the target named is Papain (Carica papaya) (UniProt P00784). Kind of test: Primary qHTS assay for inhibitors of the protease papain (AID 1645873).
Chain of Papain (Carica papaya) (P00784 whole entry, looked up, the tested form may be a part): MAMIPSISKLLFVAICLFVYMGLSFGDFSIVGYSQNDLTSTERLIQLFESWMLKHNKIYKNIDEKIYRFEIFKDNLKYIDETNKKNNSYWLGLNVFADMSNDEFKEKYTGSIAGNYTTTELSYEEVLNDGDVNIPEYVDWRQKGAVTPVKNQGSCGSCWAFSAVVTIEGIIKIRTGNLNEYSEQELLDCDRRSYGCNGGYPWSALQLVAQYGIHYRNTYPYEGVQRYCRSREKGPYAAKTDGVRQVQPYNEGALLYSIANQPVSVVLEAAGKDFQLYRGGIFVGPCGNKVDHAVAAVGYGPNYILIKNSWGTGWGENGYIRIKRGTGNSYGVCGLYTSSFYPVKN
A short description of test [14]: Primary qHTS for inhibitors of nuclear receptor binding SET domain protein 2 (NSD2) in an isogenic RCH-ACV NSD2 p.E1099K mutant (9B) (AID 1645876). Note: nearly all actives have a fitted effect of over 70% in size.
Test [15] can be described thus: Cell Viability qHTS for small molecule stabilizers of the endoplasmic reticulum resident proteome (AID 1508629). Particulars: cell viability counter-screen, 100 nM thapsigargin for final 4 h.
Test [16] is described as follows: qHTS to identify inhibitors of the type 1 interferon - major histocompatibility complex class I in skeletal muscle: primary screen against the NCATS Pharmaceutical Collection (AID 1347407). In outline: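 Cells were seeded with 4 ng/ml IFN-beta, incubated 1 h, then dosed with compounds over eight 1:5 steps up to 46 uM final. After 24 h at 37 C, HiBiT lytic reagent was added and luminescence read after 10 min lysis in the dark.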

Test [17] is described as follows: qHTS to identify inhibitors of the type 1 interferon - major histocompatibility complex class I in skeletal muscle: primary screen against the NCATS Mechanism Interrogation Plate v5.0 (MIPE) Libary (AID 1347411).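 Note: plate controls were vehicle for no effect and reference inhibitor for full effect; nearly all actives have a fitted effect of over 65% in size.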 In a few lines:
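Luminescence from HiBiT-tagged endogenous HLA-B*08:01 served as the MHC class I read-out. CRISPR-engineered C25cl48 human myoblasts received 4.0 ng/ml IFN-beta plus compound for 24 hrs, with an 11-point, 1:3 series topping at 46 uM final.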

The target in test [18] is Calcium and integrin-binding protein 1 (Homo sapiens) (UniProt Q99828). As to the kind of experiment: Confirmatory qHTS for Identification of Calcium Integrin Binding Protein 1 (CIB1) Competitor (AID 1508617). Note: % is set by controls: 0 for no effect and ±100 for the full control effect; nearly all actives have a fitted effect of over 65% in size. In outline:
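Compounds at up to 114 uM final met 1 uM GST-tagged CIB1 for 15 min at room temperature (HEPES pH 7.4, 5 mM CaCl2). FITC-labelled alphaIIb peptide, 100 nM, added; polarization read after 15 min more.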

Chain of Cytochrome P450 2C9 (Homo sapiens) (P11712 whole entry, looked up): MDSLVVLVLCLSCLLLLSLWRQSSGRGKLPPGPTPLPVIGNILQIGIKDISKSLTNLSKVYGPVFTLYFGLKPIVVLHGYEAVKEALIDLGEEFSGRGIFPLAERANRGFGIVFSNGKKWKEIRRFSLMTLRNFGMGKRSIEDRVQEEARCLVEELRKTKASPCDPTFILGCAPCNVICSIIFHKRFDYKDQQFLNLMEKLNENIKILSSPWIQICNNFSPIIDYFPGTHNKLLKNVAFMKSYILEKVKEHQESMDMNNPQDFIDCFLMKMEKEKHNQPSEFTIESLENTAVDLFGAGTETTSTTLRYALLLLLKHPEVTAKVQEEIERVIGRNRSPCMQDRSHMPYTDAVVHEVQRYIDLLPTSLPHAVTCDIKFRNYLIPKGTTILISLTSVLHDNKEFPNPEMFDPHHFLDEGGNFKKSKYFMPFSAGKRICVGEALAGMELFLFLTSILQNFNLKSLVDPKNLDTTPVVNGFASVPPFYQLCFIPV
Chain of Single-stranded DNA cytosine deaminase (Homo sapiens) (Q9GZX7 whole entry, looked up): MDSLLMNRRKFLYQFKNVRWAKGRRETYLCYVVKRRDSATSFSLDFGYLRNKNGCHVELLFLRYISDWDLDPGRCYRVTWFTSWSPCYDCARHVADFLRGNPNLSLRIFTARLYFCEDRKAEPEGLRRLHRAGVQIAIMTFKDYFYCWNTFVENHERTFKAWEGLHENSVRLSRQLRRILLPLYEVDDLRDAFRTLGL
Chain of Protein phosphatase 1D (Homo sapiens) (O15297 whole entry, looked up): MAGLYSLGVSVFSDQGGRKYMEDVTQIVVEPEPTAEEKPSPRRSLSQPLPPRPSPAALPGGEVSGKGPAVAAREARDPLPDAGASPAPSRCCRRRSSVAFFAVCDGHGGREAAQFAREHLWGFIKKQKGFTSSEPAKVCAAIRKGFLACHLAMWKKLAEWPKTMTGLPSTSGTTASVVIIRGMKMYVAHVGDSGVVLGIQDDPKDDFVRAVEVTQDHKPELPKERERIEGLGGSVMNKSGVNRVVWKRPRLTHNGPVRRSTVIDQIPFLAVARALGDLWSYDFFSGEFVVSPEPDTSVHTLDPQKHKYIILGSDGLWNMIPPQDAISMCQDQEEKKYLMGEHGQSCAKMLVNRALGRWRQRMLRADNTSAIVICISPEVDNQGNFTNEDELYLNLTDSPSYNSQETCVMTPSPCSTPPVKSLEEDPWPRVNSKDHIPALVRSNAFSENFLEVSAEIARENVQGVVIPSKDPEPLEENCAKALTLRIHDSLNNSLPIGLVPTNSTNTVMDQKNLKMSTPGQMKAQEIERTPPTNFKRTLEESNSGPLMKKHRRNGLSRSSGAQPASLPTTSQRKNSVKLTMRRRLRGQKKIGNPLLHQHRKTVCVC
Chain of Calcium and integrin-binding protein 1 (Homo sapiens) (Q99828 whole entry, looked up): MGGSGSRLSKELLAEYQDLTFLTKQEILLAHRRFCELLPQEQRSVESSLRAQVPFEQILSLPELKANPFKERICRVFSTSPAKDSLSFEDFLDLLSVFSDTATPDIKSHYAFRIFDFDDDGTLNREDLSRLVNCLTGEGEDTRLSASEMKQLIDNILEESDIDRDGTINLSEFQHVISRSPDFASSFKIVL

On to `NC(Cc1ccc(Cl)cc1)C(=O)O` (stereo unspecified), for which the Potency entry (in test [1]; in test [6]; in [7]; in [10]; with Papain (Carica papaya)) was “inactive” each time. For the same molecule, the outcome in test [2], in test [5] and in test [8] was inactive. Further, the activity change, negative = inhibition in test [3] was 4.3% [at 0.505 µM]; in test [4], -2.63% [at 0.575 µM]; in test [9] it was -1.79% [at 1.07 µM]; in test [12] it was 5.71% [at 0.91 µM]; in [13] it was 10.6% [at 0.91 µM]. Also, the % pathology change, negative = correction in test [11] is -28% [at 0.369 µM]. In addition, the outcome in test [14] was “inactive [at 0.588 µM]”.
Turning to `OC(CCN1CCCCC1)(c1ccccc1)C1CCCCC1` (stereo unspecified), the Potency entry (in [1]; in test [3]; in test [6]; in test [7]; in test [13]; in the test with Papain (Carica papaya)) was “inactive” throughout. Further, the result in [2], in [4] and in test [5] was inactive. Also, the max response in test [15] was 13.7%. The Potency in test [12] is 1.74 µM (active).
As to `CCCNC(C)C(=O)Nc1ccccc1C` (stereo unspecified), the Potency entry in [1], in [16], in [6], in [7], in [9] and in test [10] was “inactive” each time. Further, the Potency entry (in test [11]; in test [13]; in the test with Papain (Carica papaya); in test [14]) was “inactive” each time. Further, the outcome in test [2], in test [4] and in test [8] was inactive.
As to `CCCN1C[C@H](CSC)C[C@@H]2c3cccc4[nH]cc(c34)C[C@H]21`, the Potency entry in test [1], in [16], in test [6], in [7], in test [9] and in [10] was “inactive” in each case. For the same molecule, the Potency result (in test [11]; in [13]; with Papain (Carica papaya); in test [14]) was “inactive” throughout. In addition, the molecule was classed as inactive in test [2] and in test [4]. In addition, the Potency in test [12] was 0.055 µM (active).
For the molecule `CCN(Cc1ccncc1)C(=O)C(CO)c1ccccc1` (stereo unspecified), the Potency result in test [1], in test [16], in test [6], in [7], in test [9] and in test [10] was “inactive” in each case. The Potency result (in [12]; in the test with Papain (Carica papaya); in test [14]) was “inactive” in each case. Further, the result in test [2], in [4] and in test [8] was inactive.
On to `C[N+](C)(C)CCOC(N)=O`, for which the Potency result in [1], in test [3], in test [6], in [7], in [9] and in test [10] was “inactive” each time. Moreover, the Potency entry (in test [11]; in [12]; in test [13]; in the test with Papain (Carica papaya)) was “inactive” each time. In addition, the call in test [2], in test [4], in test [5] and in test [8] was inactive.
Turning to `O=C(CCNNC(=O)c1ccncc1)NCc1ccccc1`, the Potency entry in test [1], in test [3], in test [6], in [7], in test [9] and in test [10] was “inactive” each time. For the same molecule, the Potency entry (in [11]; in the test with Papain (Carica papaya); in test [14]) was “inactive” throughout. The molecule was called inactive in test [2], in test [4] and in test [8]. Besides, the values for the Potency in [12] and in test [13] were 15.5 µM (active) and 5.49 µM (active), respectively.
As for `Nc1c2c(nc3ccccc13)CCCC2O` (stereo unspecified), the Potency result in test [1], in [3], in test [6], in test [7], in [9] and in [10] was “inactive” throughout. Also, the Potency result (in test [13]; with Papain (Carica papaya); in [14]) was “inactive” throughout. The result in [2], in [4], in test [5] and in [8] was inactive. Further, the Potency in test [12] is 15.5 µM (active).
With `NC(=O)c1ncn([C@@H]2O[C@H](CO)[C@@H](O)[C@H]2O)c1O`, the Potency result in test [1], in [17], in [3], in test [6], in test [7] and in test [10] was “inactive” in each case. Further, the Potency entry (in test [12]; in test [13]; with Papain (Carica papaya); in [14]) was “inactive” in each case. The molecule was classed as inactive in test [2], in test [4], in test [5], in test [18] and in test [8].
